Data from PubChem BioAssay.
Active and inactive are the calls of the source.

Assays:
[1] = E. coli DRC41 culture turbidity changes, primary screen, E. coli filamentation inducer project, strain DRC41, OD650, 48 h (AID 1152);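 further: E. coli MC1000 strain DRC41 lacking acrAB efflux pump and sulA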; details: E. coli DRC41 (acrAB sulA), higher = more signal, called active from +8 up or from −8 down
[2] = small-molecule binders of probe aLefty1, primary screen, biochemical, small-molecule microarray, 635/667 nm fluorescence (AID 1153); details: higher = more signal;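 further: score merges spot fluorescence with signal-to-noise ratio from the scanned slide images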
[3] = PSAC antagonists in infected red cells, primary screen, cell-based, P. falciparum Indochina, OD700, 1 h (AID 1154); details: P. falciparum Indochina infected RBC osmotic lysis, higher = more signal, called active from +8 up or from −8 down
[4] = PSAC antagonists in infected red cells, primary screen, cell-based, P. falciparum Indochina, OD700, 2 h (AID 1155);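 further: lysis reports solute entry through the parasite surface anion channel PSAC; channel blockers reduce lysis of infected cells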; details: P. falciparum Indochina infected erythrocytes, osmotic lysis OD700; higher = more signal, called active from +8 up or from −8 down
[5] = osmotic lysis modulators in infected erythrocytes, primary screen, PSAC antagonist project, cell-based, P. falciparum Indochina, OD700, 3 h (AID 1156); details: higher = more signal, called active from +8 up or from −8 down
[6] = PSAC antagonists in infected red cells, primary screen, cell-based, P. falciparum Indochina, OD700, 18 h (AID 1157); details: P. falciparum Indochina infected erythrocytes, osmotic lysis OD700, 18 h; higher = more signal, called active from +8 up or from −8 down
[7] = modulators of S6 phosphorylation in cells, primary screen, cell-based, A549, cytoblot, luminescence, serum-stimulated (AID 1158); details: A549 phospho-S6 cytoblot, 5 h, higher = more signal;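 further: serum-stimulated A549 lung adenocarcinoma cells; signal is phosphorylated S6 detected by cytoblot immunostaining with HRP secondary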
[8] = biological target: NADPH oxidase 2 (Homo sapiens) (UniProt P04839); test: NOX2-dependent H2O2 signal modulators, primary screen, NOX inhibitor project, cell-based, HEK293-NOX2, PMA-stimulated, Amplex Red fluorescence (AID 1159); details: 45 min, higher = more signal, called active from +8 up or from −8 down; further: test concentration not given here
NADPH oxidase 2 (Homo sapiens), sequence (P04839 whole entry, looked up): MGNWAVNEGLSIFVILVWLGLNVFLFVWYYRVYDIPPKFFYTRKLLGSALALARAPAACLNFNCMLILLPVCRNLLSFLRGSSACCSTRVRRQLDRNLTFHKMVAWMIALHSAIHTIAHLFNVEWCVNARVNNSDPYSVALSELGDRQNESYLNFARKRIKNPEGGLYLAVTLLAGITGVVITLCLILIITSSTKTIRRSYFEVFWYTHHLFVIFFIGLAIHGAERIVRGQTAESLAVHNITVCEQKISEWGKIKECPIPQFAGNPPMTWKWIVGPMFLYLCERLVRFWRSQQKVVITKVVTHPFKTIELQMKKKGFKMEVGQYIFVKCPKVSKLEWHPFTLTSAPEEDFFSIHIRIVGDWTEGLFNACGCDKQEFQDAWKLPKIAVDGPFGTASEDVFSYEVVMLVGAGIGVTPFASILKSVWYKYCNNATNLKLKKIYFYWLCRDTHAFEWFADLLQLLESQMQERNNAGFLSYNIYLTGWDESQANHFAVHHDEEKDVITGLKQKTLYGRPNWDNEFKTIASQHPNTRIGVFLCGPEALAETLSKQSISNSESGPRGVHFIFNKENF

[9] = biological target: NADPH oxidase 4 (Homo sapiens) (UniProt Q9NPH5); test: NOX4-dependent H2O2 signal modulators, primary screen, NOX inhibitor project, cell-based, HEK293-NOX4, tetracycline-induced, Amplex Red fluorescence (AID 1160); details: 45 min, higher = more signal, called active from +8 up or from −8 down
NADPH oxidase 4 (Homo sapiens), sequence (Q9NPH5 whole entry, looked up): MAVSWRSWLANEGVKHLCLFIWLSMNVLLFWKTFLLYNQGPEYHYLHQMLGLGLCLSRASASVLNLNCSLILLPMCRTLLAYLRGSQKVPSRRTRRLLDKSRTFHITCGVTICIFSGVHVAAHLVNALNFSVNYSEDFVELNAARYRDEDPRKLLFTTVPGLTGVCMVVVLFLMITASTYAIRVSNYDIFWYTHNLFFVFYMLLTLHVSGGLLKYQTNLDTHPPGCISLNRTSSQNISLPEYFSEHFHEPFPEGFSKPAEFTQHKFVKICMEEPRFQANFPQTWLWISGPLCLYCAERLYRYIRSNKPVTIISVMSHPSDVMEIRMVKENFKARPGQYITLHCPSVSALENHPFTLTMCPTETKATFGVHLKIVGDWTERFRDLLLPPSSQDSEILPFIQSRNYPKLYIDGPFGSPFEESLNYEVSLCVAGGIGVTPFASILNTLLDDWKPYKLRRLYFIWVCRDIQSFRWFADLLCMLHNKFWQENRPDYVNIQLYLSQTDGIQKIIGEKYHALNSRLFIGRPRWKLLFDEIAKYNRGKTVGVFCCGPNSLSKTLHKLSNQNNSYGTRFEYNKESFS

[10] = biological target: NADPH oxidase 5 (Homo sapiens) (UniProt Q96PH1); test: NOX5-dependent H2O2 signal modulators, primary screen, NOX inhibitor project, cell-based, HEK293-NOX5, Amplex Red fluorescence (AID 1161); details: HEK293-NOX5, ionomycin, 45 min, higher = more signal
NADPH oxidase 5 (Homo sapiens), sequence (Q96PH1 whole entry, looked up): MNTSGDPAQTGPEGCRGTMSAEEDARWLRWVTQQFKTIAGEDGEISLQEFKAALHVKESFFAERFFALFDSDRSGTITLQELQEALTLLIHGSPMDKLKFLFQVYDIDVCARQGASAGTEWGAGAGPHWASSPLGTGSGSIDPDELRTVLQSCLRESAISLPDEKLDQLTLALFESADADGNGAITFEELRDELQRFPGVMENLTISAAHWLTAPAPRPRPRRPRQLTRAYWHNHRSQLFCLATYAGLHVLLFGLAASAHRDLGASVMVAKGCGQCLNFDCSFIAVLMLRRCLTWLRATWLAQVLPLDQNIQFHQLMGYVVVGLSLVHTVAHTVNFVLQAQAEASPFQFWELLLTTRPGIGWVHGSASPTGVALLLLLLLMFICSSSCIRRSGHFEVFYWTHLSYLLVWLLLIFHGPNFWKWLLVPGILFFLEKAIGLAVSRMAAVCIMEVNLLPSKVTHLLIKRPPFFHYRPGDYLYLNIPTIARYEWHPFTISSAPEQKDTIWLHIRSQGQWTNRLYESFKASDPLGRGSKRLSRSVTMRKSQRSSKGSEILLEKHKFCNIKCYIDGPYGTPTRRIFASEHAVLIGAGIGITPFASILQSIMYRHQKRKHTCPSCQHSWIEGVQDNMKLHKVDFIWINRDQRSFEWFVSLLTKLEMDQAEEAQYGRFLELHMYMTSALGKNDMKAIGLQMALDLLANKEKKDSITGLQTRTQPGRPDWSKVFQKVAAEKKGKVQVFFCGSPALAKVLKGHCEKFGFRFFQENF

Structure (SMILES)	z-score [1]	composite z-score [2]	z-score [3]	z-score [4]	z-score [5]	z-score [6]	z-score [7]	z-score [8]	z-score [9]	z-score [10]
CCCC[C@@H](O)C1=C(COC)C[C@H]2C(=O)N(Cc3ccccc3)C(=O)[C@H]2[C@H]1CO	0.878 (inactive)	-0.103	1.83 (inactive)	-0.384 (inactive)	-0.157 (inactive)	0.133 (inactive)	0.304	-0.725 (inactive)	0.282 (inactive)	0.373
Cc1ccc(F)cc1S(=O)(=O)N[C@@H]1CCN(Cc2ccc(Br)cc2)C1	-1.98 (inactive)	-0.0099	2.63 (inactive)	1.24 (inactive)	0.759 (inactive)	0.55 (inactive)	-0.166	-0.955 (inactive)	-0.846 (inactive)	-2.15
CCCC=C(CCC)[C@@H](NP(=O)(c1ccccc1)c1ccccc1)c1ccc(-c2ccccc2)cc1	-1.61 (inactive)	0.408	3.5 (inactive)	0.766 (inactive)	-1.07 (inactive)	0.96 (inactive)	-0.422	-1.02 (inactive)	-1.94 (inactive)	2.3
COC(=O)[C@@]1(Cc2ccc(F)cc2)[C@H]2c3cc(C(=O)N(C)C)n(Cc4ccc(OC(F)(F)F)cc4)c3C[C@H]2CN1C(=O)c1ccccc1	-1.4 (inactive)	0.651	-0.0341 (inactive)	0.673 (inactive)	-0.0751 (inactive)	0.692 (inactive)	-0.139	0.195 (inactive)	-0.44 (inactive)	0.205
COc1ccc(C#Cc2ccc3c(c2)[C@]2(C(=O)N3)[C@H](c3ccc(O)cc3)N3[C@H](c4ccccc4)[C@H](c4ccccc4)OC(=O)[C@H]3[C@@H]2C(=O)Nc2nc3ccccc3s2)cc1	1.38 (inactive)	0.0994	0.92 (inactive)	0.347 (inactive)	2.43 (inactive)	0.59 (inactive)	0.498	1.13 (inactive)	-0.838 (inactive)	-1.34
CCOC(=O)C[C@H]1[C@H](OC(=O)c2cc3ccccc3oc2=O)[C@@H](NC(=O)c2ccccc2)c2cc(OCCCO)ccc2N1C(=O)c1ccccc1	0.0768 (inactive)	0.158	0.609 (inactive)	-1.44 (inactive)	-0.35 (inactive)	-2.88 (inactive)	0.312	-0.423 (inactive)	-1.07 (inactive)	-0.713
CC(C)[Si]1(C(C)C)OCc2cc(-c3ccc(-c4ccc(Cl)c(Cl)c4)o3)nc(-c3ccccc3)c21	-0.618 (inactive)	-0.0501	1.01 (inactive)	0.394 (inactive)	0.6 (inactive)	0.138 (inactive)	-0.106	0.237 (inactive)	-1.35 (inactive)	0.701
C=CCC(OC(C)=O)[C@@H]1[C@@H](N(Cc2cc3ccccc3o2)C(=O)Cc2ccc(F)cc2)c2cc(OCCCO)ccc2N1C(=O)Cc1ccc2ccccc2c1 (stereo not given in full)	-1.06 (inactive)	0.051	1.23 (inactive)	0.62 (inactive)	-0.621 (inactive)	0.184 (inactive)	-0.213	0.682 (inactive)	0.88 (inactive)	1.86
CCOC(=O)C1=C[C@@H](C(C)(C)C)N(S(=O)(=O)c2ccc(C)cc2)[C@H]1c1cccc2ccccc12	-1.11 (inactive)	0.0927	0.564 (inactive)	0.849 (inactive)	0.31 (inactive)	0.193 (inactive)	-0.674	-0.527 (inactive)	0.13 (inactive)	0.139
COCCOC(=O)N1C(=O)[C@@]2(c3cc(C#CCCO)ccc31)[C@H](c1ccc(OCCO)cc1)N1[C@H](c3ccccc3)[C@H](c3ccccc3)OC(=O)[C@H]1[C@@H]2C(=O)Nc1nc2ccccc2s1	-0.0929 (inactive)	0.181	3.74 (inactive)	1.5 (inactive)	0.258 (inactive)	0.678 (inactive)	-0.115	1.58 (inactive)	1.26 (inactive)	1.43
CN1C2C=C(CCCO)C(C3C(=O)N(C(N)=O)C(=O)C32)C1C1CC1 (stereo not given)	-0.625 (inactive)	-0.188	-0.234 (inactive)	-0.0718 (inactive)	-0.624 (inactive)	-0.0366 (inactive)	-0.896	0.191 (inactive)	-0.07 (inactive)	0.257
CCCCCCc1nc(Cc2cc(OC)c(OC)c(OC)c2)cc2c1[Si](C(C)C)(C(C)C)OC2	-0.56 (inactive)	-0.131	0.88 (inactive)	-0.221 (inactive)	0.908 (inactive)	-0.718 (inactive)	0.552	-4.01 (inactive)	-1.88 (inactive)	-5.31
C[N+](C)(C)CCCCCCNC(=O)[C@@H]1C[C@@H]2C(=O)N3CCC[C@H]3C(=O)N2[C@@H]1c1ccc(O)cc1	0.524 (inactive)	-0.021	1.55 (inactive)	-0.15 (inactive)	-0.72 (inactive)	-0.117 (inactive)	-0.196	-0.425 (inactive)	0.375 (inactive)	-0.233
CCCC[C@@H](O)C1=C(COC)C[C@H]2C(=O)N(C)C(=O)[C@H]2[C@H]1CO	2.54 (inactive)	0.218	-0.179 (inactive)	-1.31 (inactive)	-1.12 (inactive)	-2.19 (inactive)	1.59	-0.342 (inactive)	0.564 (inactive)	0.819
COc1ccc([C@H]2OC[C@@H]3C[C@H](Cc4ccccc4)C(=O)N32)cc1	-0.446 (inactive)	0.015	1.96 (inactive)	0.92 (inactive)	-0.356 (inactive)	0.284 (inactive)	-0.133	0.829 (inactive)	0.284 (inactive)	0.695
NC(=O)[C@@]1(Cc2ccccc2)COC(c2ccc(OCCCO)cc2)=N1	0.917 (inactive)	0.533	17.5 (active)	2.55 (inactive)	0.121 (inactive)	-0.0697 (inactive)	-0.468	-0.519 (inactive)	-1.4 (inactive)	-2.14
